Experimental data: PubChem BioAssay (EPA / NIEHS)
The source made the active and inactive calls. The calls were made as follows: active = hit-call score of the fitted dose curve at least 0.9, where 1 is the maximum; inactive = score below 0.9.

Key:
[1] = ATG_PBREM_CIS: Attagene CIS-FACTORIAL HepG2 Assay for human Phenobarbital-responsive Enhancer Module (PBREM) (AID 2282955); conditions: HepG2 PBREM cis-reporter, Attagene multiplexed transcription; actives raise or lower the signal
In short: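 HepG2 cells transiently transfected with multiple cis-regulated reporter transcription units; endogenous factor activity at the PBREM element measured as reporter mRNA 24 h after dosing, via RT-PCR and capillary electrophoresis of fluorescent fragments; bidirectional fitting versus DMSO.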

[2] = molecular target: Paired box protein Pax-6 (Homo sapiens) (UniProt P26367); assay: ATG_Pax6_CIS: Attagene CIS-FACTORIAL HepG2 Assay for human Paired Box 6 (PAX6) (AID 2282956); conditions: HepG2 CIS-FACTORIAL PAX6 reporter transcription, RNA readout; actives raise or lower the signal
Sequence of Paired box protein Pax-6 (Homo sapiens) (P26367 whole entry, looked up): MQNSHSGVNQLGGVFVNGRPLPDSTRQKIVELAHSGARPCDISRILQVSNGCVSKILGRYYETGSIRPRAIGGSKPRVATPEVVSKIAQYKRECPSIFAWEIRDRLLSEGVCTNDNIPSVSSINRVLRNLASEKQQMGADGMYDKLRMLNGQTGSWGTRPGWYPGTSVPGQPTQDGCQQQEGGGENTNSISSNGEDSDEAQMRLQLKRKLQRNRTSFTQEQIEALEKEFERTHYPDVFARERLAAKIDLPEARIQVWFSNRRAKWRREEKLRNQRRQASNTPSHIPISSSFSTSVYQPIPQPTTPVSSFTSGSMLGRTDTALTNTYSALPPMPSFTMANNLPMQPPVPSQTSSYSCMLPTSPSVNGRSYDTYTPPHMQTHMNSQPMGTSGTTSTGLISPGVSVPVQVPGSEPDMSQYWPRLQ
In short: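 DMSO-referenced bidirectional fits of reporter mRNA fluorescence; HepG2 with transient cis-promoter MRTUs, 24 h post-dose, RT-PCR plus capillary electrophoresis detection.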

[3] = ATG_PXRE_CIS: Attagene CIS-FACTORIAL HepG2 Assay for human Pregnane X Receptor Element (PXRE) (AID 2282957); conditions: HepG2 Attagene CIS-FACTORIAL PXRE reporter, mRNA; actives raise or lower the signal
In short: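 Bidirectional activity, baselined to DMSO, derived from reporter mRNA fluorescence (RT-PCR plus capillary electrophoresis) in HepG2 cells bearing cis-promoter reporter units, 24 h exposure.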

[4] = ATG_PPRE_CIS: Attagene CIS-FACTORIAL HepG2 Assay for human Peroxisome Proliferator-activated Response Element (PPRE) (AID 2282958); conditions: HepG2 PPRE cis-element reporter, Attagene transcription factor profiling; actives raise or lower the signal
In short: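 HepG2 cells transiently transfected with multiplexed cis-element reporter units measure endogenous transcription factor activity. After 24 h compound exposure, reporter mRNA is quantified by RT-PCR, 6-FAM labeling, HpaI digestion and capillary electrophoresis; bidirectional fits are made against DMSO baseline.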

[5] = ATG_RORE_CIS: Attagene CIS-FACTORIAL HepG2 Assay for human RAR-related Orphan Receptor Element (RORE) (AID 2282959); conditions: HepG2 Attagene cis-factorial RORE reporter, mRNA; actives raise or lower the signal
In short: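 HepG2 cells transiently transfected with multiple cis-element reporter transcription units, exposed to chemical for 24 h. Reporter mRNA quantified by RT-PCR, 6-FAM primer-extension labeling, HpaI digestion and capillary electrophoresis; bidirectional fit versus DMSO baseline.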

[6] = ATG_Sox_CIS: Attagene CIS-FACTORIAL HepG2 Assay for human SRY-box transcription factor (SOX) (AID 2282960); conditions: HepG2 Attagene cis-factorial SOX reporter, mRNA; actives raise or lower the signal
In short: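 HepG2 cells transiently transfected with cis-element-driven multiple reporter transcription units, dosed 24 h; reporter mRNA measured by RT-PCR, FAM labelling, HpaI digestion and capillary electrophoresis. Bidirectional fit versus DMSO baseline.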

[7] = molecular target: Transcription factor Sp1 (Homo sapiens) (UniProt P08047); assay: ATG_Sp1_CIS: Attagene CIS-FACTORIAL HepG2 Assay for human Specificity Protein 1 (Sp1) (AID 2282961); conditions: HepG2 Sp1 cis-reporter transcription, actives raise or lower the signal
Sequence of Transcription factor Sp1 (Homo sapiens) (P08047 whole entry, looked up): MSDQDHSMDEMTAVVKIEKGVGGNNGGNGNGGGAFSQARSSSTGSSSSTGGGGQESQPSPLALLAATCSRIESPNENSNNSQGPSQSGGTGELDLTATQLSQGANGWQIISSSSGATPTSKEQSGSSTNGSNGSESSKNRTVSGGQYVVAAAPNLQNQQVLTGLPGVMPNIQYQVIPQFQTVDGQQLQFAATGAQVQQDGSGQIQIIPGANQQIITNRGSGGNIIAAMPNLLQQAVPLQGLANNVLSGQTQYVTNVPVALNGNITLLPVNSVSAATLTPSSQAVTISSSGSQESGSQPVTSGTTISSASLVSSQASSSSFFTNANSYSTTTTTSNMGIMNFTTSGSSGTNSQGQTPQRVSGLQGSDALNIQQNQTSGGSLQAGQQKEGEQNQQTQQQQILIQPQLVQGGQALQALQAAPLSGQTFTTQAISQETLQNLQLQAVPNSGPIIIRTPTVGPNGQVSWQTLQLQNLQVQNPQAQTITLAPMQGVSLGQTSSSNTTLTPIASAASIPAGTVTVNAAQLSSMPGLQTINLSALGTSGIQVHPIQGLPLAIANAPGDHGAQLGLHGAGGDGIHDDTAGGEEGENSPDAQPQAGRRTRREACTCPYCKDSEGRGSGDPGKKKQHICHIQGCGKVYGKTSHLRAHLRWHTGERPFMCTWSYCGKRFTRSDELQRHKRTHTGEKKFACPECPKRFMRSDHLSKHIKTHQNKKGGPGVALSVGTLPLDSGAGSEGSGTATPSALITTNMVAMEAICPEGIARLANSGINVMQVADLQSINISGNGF
In short: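 HepG2 cells transiently transfected with multiple reporter transcription units driven by cis-regulatory elements; Sp1-responsive reporter mRNA measured 24 h after dosing by RT-PCR and capillary electrophoresis fluorescence, fitted bidirectionally against DMSO baseline.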

[8] = ATG_SREBP_CIS: Attagene CIS-FACTORIAL HepG2 Assay for human Sterol Regulatory Element Binding (SREBP) (AID 2282962); conditions: HepG2 Attagene cis-factorial SREBP reporter, mRNA; actives raise or lower the signal
In short: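 In this cis-format assay, HepG2 liver cells express reporters controlled by promoter elements responsive to native transcription factors. Exposure lasts 24 h; reporter mRNA fluorescence from capillary electrophoresis gives the signal, fitted bidirectionally against DMSO.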

[9] = molecular target: Signal transducer and activator of transcription 3 (Homo sapiens) (UniProt P40763); assay: ATG_STAT3_CIS: Attagene CIS-FACTORIAL HepG2 Assay for human Signal Transducer and Activator of Transcription 3 (STAT3) (AID 2282963); conditions: HepG2, Attagene cis-factorial STAT3 reporter transcription; actives raise or lower the signal
Sequence of Signal transducer and activator of transcription 3 (Homo sapiens) (P40763 whole entry, looked up): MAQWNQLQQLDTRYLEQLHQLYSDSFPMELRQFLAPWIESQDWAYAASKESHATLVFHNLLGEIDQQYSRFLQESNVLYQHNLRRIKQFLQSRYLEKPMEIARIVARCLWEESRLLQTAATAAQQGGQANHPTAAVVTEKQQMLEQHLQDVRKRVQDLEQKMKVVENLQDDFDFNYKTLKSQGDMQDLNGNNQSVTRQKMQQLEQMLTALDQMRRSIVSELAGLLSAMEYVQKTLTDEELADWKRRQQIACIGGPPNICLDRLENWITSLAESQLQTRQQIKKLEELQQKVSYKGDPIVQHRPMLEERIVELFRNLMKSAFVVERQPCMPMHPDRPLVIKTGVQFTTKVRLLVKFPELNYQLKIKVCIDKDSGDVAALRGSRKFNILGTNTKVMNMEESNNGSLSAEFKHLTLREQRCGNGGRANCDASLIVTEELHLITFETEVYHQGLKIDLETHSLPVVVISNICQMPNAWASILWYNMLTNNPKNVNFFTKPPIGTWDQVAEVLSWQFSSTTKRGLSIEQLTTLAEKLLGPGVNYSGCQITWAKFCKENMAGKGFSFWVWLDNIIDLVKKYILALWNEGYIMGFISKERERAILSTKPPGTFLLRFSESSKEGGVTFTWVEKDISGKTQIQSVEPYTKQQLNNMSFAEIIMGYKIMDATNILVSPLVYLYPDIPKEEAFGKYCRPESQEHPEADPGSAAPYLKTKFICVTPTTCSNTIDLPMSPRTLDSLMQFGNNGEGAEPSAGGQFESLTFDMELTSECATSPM
In short: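 Uses human liver HepG2 transiently carrying cis-regulated reporter transcription units. Following 24 h dosing, reporter mRNA induction was detected by RT-PCR and capillary electrophoresis, analysed bidirectionally versus DMSO.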

[10] = ATG_TA_CIS: Attagene CIS-FACTORIAL HepG2 Assay for human TA Basal Promoter (AID 2282964); conditions: HepG2 Attagene CIS-factorial TA basal promoter reporter; actives raise or lower the signal
In short: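 Background internal-marker endpoint from a 52-component HepG2 cis-reporter panel. Cells treated 24 h; reporter transcripts quantified via RT-PCR and CE fluorescence against DMSO baseline.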

In the case of Cc1ccc(C(C)C)c(O)c1, the outcome [1] is reported as “inactive”, the outcome [2] is reported as “inactive” and the AC50 [3] is reported as 34.5 µM (active). For the same compound, the outcome [4] was “inactive”, the outcome [5] was “inactive” and the outcome [6] was “inactive”. For the same compound, the outcome [7] was “inactive”, the outcome [8] was “inactive” and the outcome [9] was “inactive”. For the same compound, the outcome [10] was “inactive”.

With Cc1ccc2ncccc2c1 the outcome [1] was “inactive”, the outcome [2] was “inactive” and the outcome [3] was “inactive”. The outcome [4] was “inactive”, the outcome [5] was “inactive” and the outcome [6] was “inactive”. For the same compound, the outcome [7] was “inactive”, the outcome [8] was “inactive” and the outcome [10] was “inactive”.

For O=C(O)CCCCC(=O)O, the outcome [1] was “inactive”, the outcome [2] was “inactive” and the AC50 [3] was 55 µM (active). For the same compound, the outcome [4] was “inactive”, the outcome [5] was “inactive” and the outcome [7] was “inactive”. For the same compound, the outcome [8] was “inactive”, the outcome [9] was “inactive” and the outcome [10] was “inactive”.

For COc1ccc2c(c1)c(CC(=O)O)c(C)n2C(=O)c1ccc(Cl)cc1, the outcome [1] was “inactive”, the outcome [2] was “inactive” and the outcome [3] was “inactive”. The AC50 [4] was 12.5 µM (active), the outcome [5] was “inactive” and the outcome [6] was “inactive”. The outcome [7] was “inactive” and the outcome [10] was “inactive”.

For C[Si]1(C)O[Si](C)(C)O[Si](C)(C)O[Si](C)(C)O1, the outcome [1] was “inactive”, the outcome [2] was “inactive” and the AC50 [3] was 26.6 µM (active). For the same compound, the outcome [4] was “inactive”, the outcome [5] was “inactive” and the outcome [6] was “inactive”. The outcome [7] was “inactive”, the outcome [8] was “inactive” and the outcome [9] was “inactive”. For the same compound, the outcome [10] was “inactive”.

For NCC1(Cc2noc(=O)[nH]2)CCCCC1, the outcome [1] was “inactive”, the outcome [2] was “inactive” and the outcome [3] was “inactive”. The outcome [4] was “inactive”, the outcome [5] was “inactive” and the outcome [6] was “inactive”. The outcome [7] was “inactive”, the outcome [8] was “inactive” and the outcome [9] was “inactive”. The outcome [10] was “inactive”.

In the case of CCc1c(C(=O)NN2CCCCC2)nn(-c2ccc(Cl)cc2Cl)c1-c1ccc(Br)cc1, the outcome [1] is reported as “inactive”, the AC50 [2] is reported as 1.75 µM (active) and the AC50 [3] is reported as 0.147 µM (active). The outcome [4] was “inactive”, the outcome [5] was “inactive” and the outcome [6] was “inactive”. The outcome [7] was “inactive”, the AC50 [8] was 0.719 µM (active) and the outcome [10] was “inactive”.

With CCOC(=O)CCC(=O)OCC the outcome [1] was “inactive”, the outcome [2] was “inactive” and the AC50 [3] was 47.8 µM (active). The outcome [4] was “inactive”, the outcome [5] was “inactive” and the outcome [7] was “inactive”. The outcome [8] was “inactive”, the outcome [9] was “inactive” and the outcome [10] was “inactive”.

In the case of Oc1ccc2c(c1)OC[C@@H](N1CCC(O)(c3ccc(F)cc3)CC1)[C@H]2O, the AC50 [1] is reported as 43.2 µM (active), the AC50 [2] is reported as 63.7 µM (active) and the AC50 [3] is reported as 13.7 µM (active). The outcome [4] was “inactive”, the AC50 [5] was 50 µM (active) and the outcome [6] was “inactive”. The outcome [7] was “inactive”, the outcome [9] was “inactive” and the outcome [10] was “inactive”.

In the case of CN[C@H]1CC[C@@H](c2ccc(Cl)c(Cl)c2)c2ccc(S(N)(=O)=O)cc21, the outcome [1] is reported as “inactive”, the outcome [2] is reported as “inactive” and the outcome [3] is reported as “inactive”. The outcome [4] was “inactive”, the outcome [5] was “inactive” and the outcome [6] was “inactive”. For the same compound, the outcome [7] was “inactive”, the AC50 [8] was 3.7 µM (active) and the outcome [9] was “inactive”. The outcome [10] was “inactive”.

With COc1cc(C=O)ccc1O the outcome [1] was “inactive”, the outcome [2] was “inactive” and the outcome [3] was “inactive”. The outcome [4] was “inactive”, the outcome [5] was “inactive” and the outcome [6] was “inactive”. For the same compound, the outcome [7] was “inactive” and the outcome [10] was “inactive”.

In the case of O=C(OCCCCCOC(=O)c1ccccc1)c1ccccc1, the outcome [1] is reported as “inactive”, the outcome [2] is reported as “inactive” and the outcome [3] is reported as “inactive”. For the same compound, the outcome [4] was “inactive”, the outcome [5] was “inactive” and the outcome [6] was “inactive”. For the same compound, the outcome [7] was “inactive”, the outcome [8] was “inactive” and the outcome [10] was “inactive”.

In the case of CCCCCCC(=O)OCC, the outcome [1] is reported as “inactive”, the outcome [2] is reported as “inactive” and the AC50 [3] is reported as 30.1 µM (active). For the same compound, the outcome [4] was “inactive”, the outcome [5] was “inactive” and the outcome [6] was “inactive”. For the same compound, the outcome [7] was “inactive”, the outcome [9] was “inactive” and the outcome [10] was “inactive”.

With CCCCC(CC)COC(=O)CC(C(=O)OCC(CC)CCCC)S(=O)(=O)O (centres undefined) the outcome [1] was “inactive”, the outcome [2] was “inactive” and the AC50 [3] was 1.1 µM (active). The outcome [4] was “inactive”, the outcome [5] was “inactive” and the outcome [6] was “inactive”. For the same compound, the outcome [7] was “inactive”, the AC50 [8] was 14.2 µM (active) and the outcome [9] was “inactive”. For the same compound, the outcome [10] was “inactive”.

For CCCCCCCCCCCC(=O)OC, the outcome [1] was “inactive”, the outcome [2] was “inactive” and the outcome [3] was “inactive”. For the same compound, the outcome [4] was “inactive”, the outcome [5] was “inactive” and the outcome [6] was “inactive”. For the same compound, the outcome [7] was “inactive”, the AC50 [8] was 59.6 µM (active) and the outcome [9] was “inactive”. The outcome [10] was “inactive”.

With Nc1ccccc1N the outcome [1] was “inactive”, the AC50 [2] was 23 µM (active) and the AC50 [3] was 82.4 µM (active). The AC50 [4] was 15.7 µM (active), the AC50 [5] was 28.5 µM (active) and the outcome [6] was “inactive”. The AC50 [7] was 25.9 µM (active), the outcome [9] was “inactive” and the AC50 [10] was 50.8 µM (active).

With CC(C)(C)c1cc(O)c(C(C)(C)C)cc1O the AC50 [1] was 61.6 µM (active), the AC50 [2] was 34.3 µM (active) and the outcome [3] was “inactive”. For the same compound, the AC50 [4] was 30.9 µM (active), the AC50 [5] was 22.6 µM (active) and the AC50 [6] was 114 µM (active). The AC50 [7] was 65.5 µM (active) and the AC50 [10] was 42.2 µM (active).

With Cc1ccc(C)c(O)c1C the outcome [1] was “inactive”, the outcome [2] was “inactive” and the outcome [3] was “inactive”. The outcome [4] was “inactive”, the outcome [5] was “inactive” and the outcome [6] was “inactive”. The outcome [7] was “inactive”, the outcome [8] was “inactive” and the outcome [9] was “inactive”. The outcome [10] was “inactive”.

With CCNc1cccc(C)c1 the outcome [1] was “inactive”, the outcome [2] was “inactive” and the outcome [3] was “inactive”. The outcome [4] was “inactive”, the outcome [5] was “inactive” and the outcome [6] was “inactive”. For the same compound, the outcome [7] was “inactive” and the outcome [10] was “inactive”.
